Only a selection was taken, and hits are over-represented in it overall.
ST2 inh: IL1RL1 inhibition; Q01638; AlphaLISA ST2-Fc/biotin-IL-33 interaction, 1 h; inhibition, % for hits at 17 µM; 2.3% of 78,000 active; AID 1259354; in the data active = inhibition above about 30%
Target sequence (Q01638 whole entry, looked up): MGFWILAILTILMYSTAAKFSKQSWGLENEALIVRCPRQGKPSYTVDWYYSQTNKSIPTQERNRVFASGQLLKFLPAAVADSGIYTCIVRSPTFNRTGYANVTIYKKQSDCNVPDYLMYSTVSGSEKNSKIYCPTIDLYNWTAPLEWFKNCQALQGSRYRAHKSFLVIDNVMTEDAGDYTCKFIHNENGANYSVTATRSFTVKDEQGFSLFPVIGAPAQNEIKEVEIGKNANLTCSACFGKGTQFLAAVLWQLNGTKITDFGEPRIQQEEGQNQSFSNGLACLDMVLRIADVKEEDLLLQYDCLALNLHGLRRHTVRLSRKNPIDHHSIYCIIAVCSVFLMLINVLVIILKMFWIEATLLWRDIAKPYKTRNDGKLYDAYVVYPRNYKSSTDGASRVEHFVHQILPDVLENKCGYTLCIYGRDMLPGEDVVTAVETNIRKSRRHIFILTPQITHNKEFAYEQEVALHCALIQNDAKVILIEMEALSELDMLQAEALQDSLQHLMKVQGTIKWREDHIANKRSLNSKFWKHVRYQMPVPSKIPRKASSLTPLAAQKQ
Hits are given with their value; i = inactive.

SMILES	ST2 inh
CC(=O)c1ccc(N2CCN(Cc3ccc(C)cc3)CC2)cc1	i
COc1cc(OC)c(CN2CCN(c3ccccc3)CC2)cc1Br	36%
Cc1cccc(N2CCN(Cc3ccc(F)cc3)CC2)c1C	i
CCN1CCN(Cc2ccc(N(C)C)cc2)CC1	32%
CC1CN(c2ccccc2[N+](=O)[O-])CC(C)N1 (stereo not given)	i
Cc1cc(C=O)c(C)n1C1CCCCC1	30%
Cc1ccccc1N1CCN(Cc2ccc(Br)cc2)CC1	i
CCN1CCN(Cc2ccc(OC)c(C)c2C)CC1	i
COc1ccc2c(CCN)c[nH]c2c1	i
CN1CCC2(CCN(CCN)CC2)C1	i
OC1CCN(Cc2cccnc2)CC1	i
COc1ccc2c(c1)c(CCN)c(C)n2Cc1ccccc1	38%
COC(=O)c1cccc(NC(=S)NC[C@H]2C[C@@H]3CCN2C[C@@H]3c2cc(-c3ccccc3OC)nn2C)c1	i
COc1cc(CN2CCN(c3cccc(C)c3C)CC2)ccc1O	i
CCOC(=O)c1c(C)n(C2CCCCC2)c2ccc(OC(C)=O)cc12	i
CCOC(=O)Cc1csc(NC(=O)c2cccn(Cc3ccc(C(F)(F)F)cc3)c2=O)n1	i
O=[N+]([O-])c1ccc(N2CCN(Cc3ccc(Br)cc3)CC2)cc1	i
COc1ccc(CN(C)C)c(OC(=O)N(C)C)c1	i
CCOc1ccc(CN2CCC3(CC2)C(=O)N(C)c2ccccc23)cc1CO	i
COc1ccc(C(=O)N2C[C@@H]3C[C@H](C2)c2ccc(-c4ccc(Cl)cc4)c(=O)n2C3)cc1	i
O=C(c1cccc2ccnn12)N1C[C@@H]2C[C@H](C1)c1cccc(=O)n1C2	i
COc1ccc(N2CCN(Cc3cccc([N+](=O)[O-])c3)CC2)cc1	i
CCN(CC)C(=O)c1ccc(N2C(=O)C3CC=C(Cl)CC3C2=O)cc1 (stereo not given)	i
CC(C)c1ccc(CN2CCN(c3ccccc3)CC2)cc1	i
CC1CCN(c2cc(Br)c([N+](=O)[O-])cc2F)CC1	45%
SMILES	ST2 inh
COc1ccc(CN2CCN(C)CC2)c(OC)c1C	i
O=C1OC(c2ccccc2)=N/C1=C\N1CC2CC(C1)c1cccc(=O)n1C2 (stereo not given)	i
Cc1cccc(N2CCN(Cc3ccc(N(C)C)cc3)CC2)c1C	54%
Brc1ccc(CN2CCN(c3ccccc3)CC2)cc1	32%
S=C(NC[C@H]1C[C@@H]2CCN1C[C@@H]2CN1CCN(c2ccccn2)CC1)Nc1ccccc1	i
CCN1CCN(Cc2ccc(OC)c(OC)c2)CC1	i
COc1ccc(CCNC2CCC(C)C2)cc1 (stereo not given)	50%
Cc1ccccc1N1CCN(Cc2ccccc2)CC1	i
COc1cc(Cl)cc(CN2CCN(CC3CC3)CC2)c1OC	i
O=C(c1cccs1)N1C[C@@H]2C[C@H](C1)c1c(/C=C/c3ccc(Cl)cc3)ccc(=O)n1C2	i
CN(C)c1ccc(N2CCNCC2)c([N+](=O)[O-])c1	i
Cc1cc(N(C)C)cc(C)[n+]1OC(=O)N(c1ccccc1)c1ccccc1	i
Cc1ccc(Cl)cc1N(C)C(=O)C1c2ccccc2C(=O)N2CCCCC12 (stereo not given)	i
O=[N+]([O-])c1ccc(N2CCN(Cc3cccc(Br)c3)CC2)cc1	32%
CCN1CCN(Cc2cccc(C)c2)CC1	i
Cc1c(C(c2ccccc2)c2c(O)c3ccccc3oc2=O)c(=O)n(-c2ccccc2)n1C (stereo not given)	i
Cc1cccc(N2CCN(Cc3ccc([N+](=O)[O-])cc3)CC2)c1C	47%
Cn1nc(C2CCCCC2)cc1[C@H]1CN2CC[C@H]1C[C@@H]2CNC(=S)Nc1cccc(C#N)c1	i
O=[N+]([O-])c1ccc(NCc2ccccc2)c2ncccc12	51%
COc1ccc(CN2CCN(Cc3ccccc3Cl)CC2)cc1Br	i
COc1cc(C)c(CN2CCN(c3ccc(F)cc3)CC2)cc1C	i
O=[N+]([O-])c1cc(F)c(N2CCCCC2)cc1Br	42%
COc1ccc(N2CCN(Cc3cccc(Br)c3)CC2)cc1	44%
CCCCNC(=O)c1oc2ccc(S(=O)(=O)N3CC(C)CC(C)C3)cc2c1C (stereo not given)	i
COCc1ncc(CN2CCN(C)C3(CCN(C)CC3)C2)cn1	i
SMILES	ST2 inh
CN1C(=O)C(=Cc2cccn2-c2cccc([N+](=O)[O-])c2)C(=O)N(C)C1=O	i
COc1ccc(CN2CCN(Cc3ccccc3)CC2)c(C)c1C	34%
O=c1ccc(-c2ccc(OC(F)(F)F)cc2)c2n1C[C@@H]1CNC[C@H]2C1	i
COc1ccc(N2CCN(Cc3ccc(C)cc3)CC2)cc1	33%
Cc1cccc(NC(c2ccc(N(C)C)cc2)c2ccc3ccc(C)nc3c2O)n1 (stereo not given)	44%
Cc1cccc(N2CCN(Cc3ccccc3)CC2)c1C	i
O=C(CSc1c2c(nc3ccc(Cl)cc13)CCCC2)N1CCC2(CC1)OCCO2	i
Oc1cccc(CN2CCN(c3ccc(F)cc3)CC2)c1	i
COc1ccc(-c2cc([C@H]3CN4CC[C@H]3C[C@@H]4CNC(=S)Nc3cc(C)cc(C)c3)n(C)n2)cc1OC	i
CCOC(=O)c1c(C)n(C(C)C)c2ccc(OC)cc12	i
COc1cc(OC)c(CN2CCN(C)CC2)cc1Br	i
CC(=O)c1ccc(N2CCN(Cc3cccc(Br)c3)CC2)cc1	i
CCN(CC)C(=O)c1ccc2c(c1)C1C=CCC1C(C(=O)O)N2 (stereo not given)	60%
CCN(CCNc1ccc([N+](=O)[O-])c2cccnc12)S(=O)(=O)c1ccccc1	i
c1cncc(CN2CCCCCC2)c1	i
O=[N+]([O-])c1ccc(O)cc1CN1CCN(Cc2ccccc2)CC1	i
COc1ccc(-c2ccc(=O)n3c2[C@@H]2C[C@@H](CN(C(=O)Nc4ccc(C)cc4)C2)C3)cc1	i
CC1CCN(C[C@H]2CN3CC[C@H]2C[C@@H]3CNC(=S)NCc2ccco2)CC1	i
Nc1c(C(=O)Nc2ccccc2)sc2nc3c(cc12)N1CCC3CC1	i
O=C(c1cncnc1)N1C[C@@H]2C[C@H](C1)c1ccc(-c3cccnc3)c(=O)n1C2	i
COc1ccc([C@@H]2CN(C(=O)C3CCC(O)CC3)[C@@H]3C4CCN(CC4)[C@@H]32)cc1 (stereo not given in full)	i
c1cn(CCc2cnc[nH]2)c(C2CCOC2)n1 (stereo not given)	i
O=C(Nc1ccc2n(c1=O)C[C@H]1C[C@@H]2CN(C(=O)Cc2cccs2)C1)C1CCCCC1	i
C=CCN(C)C(=O)[C@H]1CN2CCC1C[C@@H]2Cn1cc(-c2cccc(N)c2)nn1 (stereo not given in full)	i
O=C(O)COCC(=O)N1C[C@@H]2C[C@H](C1)c1ccc(NC(=O)Cc3ccccc3)c(=O)n1C2	i
SMILES	ST2 inh
Cc1nnc(N2CCN(C)CC2)[nH]c1=O	i
CCOC(=O)c1c(C)n(C2CCCCC2)c2ccc(O)cc12	i
Cc1cccc(CN2CCN(c3ccc([N+](=O)[O-])cc3)CC2)c1	42%
CCN1CCN(Cc2ccc(Cl)cc2)CC1	i
COCC(=O)NC[C@H]1C[C@@H]2CCN1C[C@@H]2CN1CCC(Cc2ccccc2)CC1	i
COc1cccc(CN2CCN(c3ccccc3C)CC2)c1OC	i
C#C[C@H]1CN2CC[C@H]1C[C@@H]2CNCc1cccc(OC(F)(F)F)c1	i
O=C(c1coc2ccccc12)N1C[C@@H](c2ccccc2)[C@@H]2[C@H]1C1CCN2CC1	i
Fc1ccc(N2CCN(Cc3cccc(Br)c3)CC2)cc1	i
O=[N+]([O-])c1ccc(N2CCCCC2)c2ncccc12	62%
O=c1oc2ccccc2c(O)c1C(C[N+](=O)[O-])c1c[nH]c2ccccc12 (stereo not given)	i

Source: PubChem
